# Screening results (PubChem)
# This is a sample that favours compounds with a hit; in the whole collection about 4.2% have one here.
# ALOX12 inh – blocks human arachidonate 12S-lipoxygenase; P18054; purified 12hLO, xylenol orange hydroperoxide absorbance; Potency, µM (titrated, usually from 108 µM), for inactives: top-dose activity change, negative = inhibition, hits mostly inhibitors; actives 1.1% (n = 580,000); AID 1671190
#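 Hydroperoxide product was detected by ferrous iron/xylenol orange as the 573 to 405 nm absorbance ratio. Arachidonic acid at 40 uM (final) was turned over for 30 min at room temperature by 150 nM human 12hLO, pH 7.0 Hepes buffer, after 15 min compound preincubation.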
# PLK1 PBD inh – PLK1 (human) polo-box domain binding inhibition; actives 2.8% (n = 360,000); Plk1 PBD binding of FITC phosphopeptide, fluorescence polarization; Potency, µM, for inactives: max response, negative = inhibition, most hits filed as inhibitors; also: series mostly up to about 57 µM; nearly all actives have a fitted effect of over 65% in size
# Sfp inh – Sfp phosphopantetheinyl transferase inhibition. Potency, µM, for the others: largest response in the series, negative = inhibition, most hits filed as inhibitors. AID 1490. actives 3.5% (n = 310,000). Biochemical Sfp PPTase activity, qHTS;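 also: the enzyme is Sfp with the accession as filed and its product quenches rhodamine fluorescence; 0% = enzyme reaction without inhibitor and -100% = no enzyme wells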
#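 With Hepes-Na pH 7.6 buffer containing 10 mM MgCl2, Sfp (15 nM) modified BHQ-2-YbbR (12.5 uM) using rhodamine-CoA (5 uM). Two reads 30 minutes apart at 525/598 nm yielded each well's rate.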
# VDR inhibitor – blocks the human vitamin D receptor; P11473; VDR-SRC2-3 peptide fluorescence polarization, 2 h; Potency, µM, for the others: max response, negative = inhibition, actives largely listed as inhibitors; actives 0.93% (n = 400,000); AID 504847
# Target sequence (P11473 whole entry, looked up): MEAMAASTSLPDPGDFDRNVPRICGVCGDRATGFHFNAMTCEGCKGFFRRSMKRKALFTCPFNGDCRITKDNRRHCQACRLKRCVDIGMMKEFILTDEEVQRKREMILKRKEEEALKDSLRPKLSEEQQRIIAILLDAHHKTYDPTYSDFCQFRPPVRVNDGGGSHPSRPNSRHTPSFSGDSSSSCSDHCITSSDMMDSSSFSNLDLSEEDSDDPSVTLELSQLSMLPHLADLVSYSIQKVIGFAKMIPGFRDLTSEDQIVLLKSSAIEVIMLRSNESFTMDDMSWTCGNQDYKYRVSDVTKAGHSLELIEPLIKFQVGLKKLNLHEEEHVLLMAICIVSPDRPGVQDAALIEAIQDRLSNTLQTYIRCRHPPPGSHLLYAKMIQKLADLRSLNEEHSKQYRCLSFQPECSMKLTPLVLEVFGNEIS
#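 Compounds are added to VDR with labelled SRC2-3 coactivator peptide and held 2 h at room temperature. Inhibition of the VDR–peptide interaction is then read as a change in fluorescence polarization.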
# TbPYK inh – Trypanosoma brucei pyruvate kinase inhibition, cherry-pick confirmation | shares compounds with PLK1 PBD inh | Potency, µM (doses to about 76.9 µM), for inactives: at the highest dose activity change, negative = inhibition, actives largely listed as inhibitors | actives 67% (n = 890) | recombinant TbPYK, Kinase-Glo ATP luminescence; also: nearly all actives have a fitted effect of over 70% in size
# TbPYK orthogonal – inhibits T. brucei pyruvate kinase in orthogonal ADP-Glo assay; actives 62% (n = 890); shares compounds with PLK1 PBD inh; AID 720584; Potency, µM (series often up to 76.9 µM), inactives show top-dose activity change, negative = inhibition, hits mostly inhibitors; recombinant TbPYK, ADP-Glo luminescence, 60 min; also: nearly all actives have a fitted effect of over 75% in size
# * hit, by the source's call; i = inactive; ? = inconclusive; / = not tested or not shown. Calls follow the shape of the dose curve; as a rule, active = well fitted curve in the direction sought with a large enough effect; inconclusive = small, poorly fitted or top-dose-only effect, or another doubt; inactive = no such curve, though single readings can be large; an effect the other way counts as inactive or inconclusive. Unless noted, % is scaled to controls: 0 for no effect and ±100 for the full control effect; potency is read from the fitted curve at half-maximal effect.
SMILES,ALOX12 inh,PLK1 PBD inh,Sfp inh,VDR inhibitor,TbPYK inh,TbPYK orthogonal
C=C(C)CN=C1NN=C(c2cc(C)n(-c3ccc(C)cc3)c2C)CS1,?,-5%,-7%,-14%,/,/
COc1ccc(Oc2nc(-c3ccccn3)ncc2OC)cc1,?,-19%,-18%,9%,/,/
CCOC(=O)C1=C[C@@H](C)N(S(=O)(=O)c2ccc(C)cc2)[C@H]1c1ccccc1,?,-2%,/,/,/,/
COc1cccc(NS(=O)(=O)c2ccc(S(=O)(=O)N3CCCC3)cc2)c1,-8%,-5%,/,-8%,/,/
CCOC(=O)c1ccc(/[N+]([O-])=C/c2ccccc2)cc1,?,21µM*,/,?,-26%,-11%
O=C(CCN1CCc2ccccc2C(c2ccccc2)C1)c1ccc2c(c1)OCCO2 (stereo not given),?,3µM*,45µM*,?,?,?
CC(=O)c1cc(CN(CCc2ccccc2)CC2CCCN(C)C2)cs1 (stereo not given),6%,/,/,/,/,/
O=C1NC(=O)/C(=C\c2ccc(O)cc2O)S1,40µM*,-26%,?,-25%,28µM*,28µM*
O=C(Nc1ccc(Cl)cc1)C(Cl)C(=O)c1ccccc1 (stereo not given),?,0.6µM*,28µM*,18µM*,7.9µM*,14µM*
CCOC(=O)c1ccc(N=c2ssnc2Cl)cc1,2.2µM*,2.1µM*,-103%,16µM*,16µM*,16µM*
N#Cc1c(-c2ccccc2)nc(SCC(=O)N(c2ccccc2)c2ccccc2)[nH]c1=O,-18%,?,-5%,-23%,/,/
O=C(COc1ccc(S(=O)(=O)N2CCOCC2)cc1)N1CCOCC1,3%,-14%,/,?,/,/
Cc1noc(C)c1-c1cncnc1NCCN1CCOCC1,?,/,-20%,?,/,/
O=c1c2sccc2[nH]c(=S)n1Cc1ccccc1,?,-20%,-18%,-6%,14µM*,7.1µM*
COc1cc(N2C(=O)C=CC2=O)c(OC)cc1Cl,16µM*,3µM*,3.5µM*,28µM*,4.5µM*,7.1µM*
Nc1cc(S(=O)(=O)N2CCOCC2)ccc1Oc1ccc(F)cc1,3%,1%,15%,2%,/,/
Cc1cccc(NC(=O)c2c(NC(=O)c3ccccc3)sc3c2CCC3)c1,?,/,/,-8%,/,/
O=C(C1=C(O)C(=O)N(CC2CCCO2)C1c1cccnc1)c1ccco1 (stereo not given),?,-4%,11%,13%,/,/
Oc1ccc2c(c1)OCC1(O)Cc3cc(O)c(O)cc3C21 (stereo not given),?,?,i,79µM*,2.2µM*,3.2µM*
O=C(Oc1ccc(Br)cc1C(=S)N1CCOCC1)c1ccccc1,?,-25%,-25%,-19%,/,/
CC(C)c1cc2c(c(O)c1O)[C@@]13CCCC(C)(C)C1CC2OC3=O (stereo not given in full),?,6.7µM*,4µM*,?,1.8µM*,3.5µM*
CCN(CC)CCN(C(=O)c1ccc2c(c1)CCCC2)c1nc2ccc(C)cc2s1,16%,-13%,?,-8%,/,/
COc1ccc(CNC(=O)N2CCN(c3ccc(F)cc3)CC2)cc1Cl,-20%,-12%,11%,24%,/,/
